Source: PubChem BioAssay
GDH-TPI counter = GDH-TPI coupling enzyme inhibitors, primary screen, artefact control for M. tuberculosis FBA inhibitor project, biochemical, absorbance, full deck; GDH-TPI coupled enzyme counterscreen, NADH absorbance; inhibition, % at 4.8 µM; hit rate 1.2% among 360,000; AID 588335, 2011; in the data active means inhibition above about 30%;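 further: 0% = DMSO wells and 100% = wells lacking the enzyme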
PrP UTR inh = inhibition of PrP 5' UTR reporter expression; cell-based PrP 5' UTR mRNA reporter, plate reader; inhibition, % (no concentration beside the values); hit rate 0.35% among 340,000; in the data active means inhibition above about 52%; further: 0 = median of the neutral control wells
Yp Topo-I inh = Yersinia pestis topoisomerase I inhibitors, primary screen, biochemical, cleavage product accumulation, plate reader, single point | Y. pestis Topo-I cleavage product accumulation | hit rate 0.064% among 360,000 | AID 504884, 2011 | activity, % at 10 µM; in the data active means activity above about 50%, passing the limit was not always enough
Mtb hypoxia inh = PubChem AID 1159583 | hit rate 0.1% among 300,000 | fluorescence inhibition, % (concentration not given with the values) | M. tuberculosis hypoxia-regulated fluorescent reporter, fluorescence; in the data active means fluorescence inhibition mostly above about 23%, no sharp cut-off; inactive means mostly below about 17%
PrPC surface inh = inhibitors of human cell surface prion protein PrPC, primary screen, cell-based, TR-FRET; AID 720596, 2013; hit rate 0.43% among 370,000; TR-FRET read-out; inhibition, % at 13.8 µM; Major prion protein (Homo sapiens), P04156; in the data active means inhibition above about 24%; further: 0% = median of the test wells and 100% = reference compound wells
Mtb FBA inh = Mtb FBA enzyme inhibitors, primary screen, biochemical, fluorescence, strain H37Rv; purified M. tuberculosis FBA, fluorescence read-out; hit rate 2.3% among 360,000; inhibition, % at 1 µM; AID 588726, 2011; Fructose-bisphosphate aldolase (Mycobacterium tuberculosis (strain ATCC 25618 / H37Rv)), …; in the data active means inhibition above about 27%;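 further: 0% = vehicle and 100% = reference inhibitor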
Target sequence (P9WQA3 whole entry, looked up): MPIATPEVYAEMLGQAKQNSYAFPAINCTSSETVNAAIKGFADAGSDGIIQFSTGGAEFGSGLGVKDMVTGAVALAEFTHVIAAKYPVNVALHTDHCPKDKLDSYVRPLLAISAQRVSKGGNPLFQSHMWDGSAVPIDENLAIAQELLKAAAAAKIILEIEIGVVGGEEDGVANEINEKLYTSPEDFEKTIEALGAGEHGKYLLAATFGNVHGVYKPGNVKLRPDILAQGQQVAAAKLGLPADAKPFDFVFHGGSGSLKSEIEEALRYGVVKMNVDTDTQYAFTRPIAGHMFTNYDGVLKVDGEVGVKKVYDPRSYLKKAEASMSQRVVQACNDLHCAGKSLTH
Starred values were filed as active, the others as inactive; u = inconclusive; x = not tested or not shown; + = active, no number. Only some compounds are listed: those with a hit (about 3.8% of all), similar ones and a draw of the others.

SMILES	GDH-TPI counter	PrP UTR inh	Yp Topo-I inh	Mtb hypoxia inh	PrPC surface inh	Mtb FBA inh
O=C(NN=Cc1cccc(O)c1)c1ccccc1O	x	x	x	-5	x	x
CCCCN1C(N)=NCC1Cc1ccccc1 (stereo not drawn)	x	x	x	20	x	x
CC(C)(C)c1cc(NC(=O)COC(=O)c2ccccc2O)n(-c2ccccc2)n1	-4	x	7	x	1	4
C=CCn1c(CC(C)(C)C)nc2ccccc21	-5	-12	1	7	3	-1
CCOC1OC(C(=O)N2CCN(Cc3ccc4c(c3)OCO4)CC2)=CC(C)C1CCCO (stereo not drawn)	x	x	x	-1	x	x
COc1ccc(N=c2oc3cc(O)ccc3cc2C(=O)NCC2CCCO2)c(OC)c1 (stereo not drawn)	32*	-4	5	-5	7	+
COc1ccccc1C1CC(c2cccs2)=Nc2ccccc2S1 (stereo not drawn)	6	-29	-6	x	-9	-1
Cc1cc(N/N=C/c2ccccc2)nc(N2CCOCC2)n1	26	x	-2	x	-3	-1
COc1ccc(/C=N\Nc2ccccn2)c(OC)c1	36*	-76	6	x	5	-1
O=C(NN=Cc1cccc(Br)c1)c1ccc(N2CCCC2=O)cc1	x	x	x	-2	x	x
Cc1ccc(-c2cccc(C(=O)NCc3ccccc3)n2)c2ccccc12	4	-17	-13	5	7	4
Cc1ccsc1C=NNC(=O)c1cc(-c2ccncc2)nc2ccccc12	x	x	x	7	x	x
COC(=O)c1cc2c(s1)-c1ccccc1OC2	15	-23	12	4	-25	+
CCc1ccc(C(C)=NNC(=O)CNC(=O)/C=C/c2ccco2)cc1	x	x	x	8	x	x
Cc1cnc(NC(=O)c2cc3c(s2)CCCC3)s1	18	47	-12	x	8	-3
COc1ccc(C=C2NC(=O)NC2=O)cc1O	43*	x	3	x	-13	-2
Cc1ccc2cc3cc(C(=O)N4CCCCC4C)oc3nc2c1 (stereo not drawn)	22	-71	3	x	-15	4
O=C(NN1C(=O)c2ccccc2NC1c1ccoc1)c1ccccc1 (stereo not drawn)	1	-8	1	-7	-2	8
Cc1c(C(=O)N/N=C/c2ccc(N3CCOCC3)cc2)nc2ccccn12	31*	-8	7	x	1	1
C/C(=N\N=C(/N)SC1CC(=O)N(c2ccccc2)C1=O)c1cccs1 (stereo not drawn)	41*	-21	5	x	0	1
O=c1oc2cc(O)ccc2c2oc3cc(O)ccc3c12	35*	-22	-5	-3	2	+
Cc1cc(O)c(NC(=S)NC(=O)c2ccc(-c3ccc(Cl)cc3)o2)cc1C	37*	-4	-12	x	4	6
CC(=NNc1nncc2ccccc12)c1cccc(OC(F)F)c1	x	x	x	12	x	x
O=C(NCc1ccco1)c1cc2ccc(O)cc2oc1=O	5	-27	1	x	-3	+
O=C(/C=C/c1ccccc1Cl)c1ccc(O)cc1	35*	-30	-2	11	-1	-3
CCCSc1nc(N)c2c3c(sc2n1)CN(C)CC3	27	3	-10	1	x	41*
CSc1nc(-c2ccccc2)c(C#N)c(=O)[nH]1	4	-10	-4	6	1	1
O=C(ON=C(c1ccccc1)c1ccncc1)c1ccccc1F	x	x	x	-9	x	x
O=C(c1ccc2c3c(cccc13)CC2)C1CCCN(Cc2ccncc2)C1 (stereo not drawn)	18	x	u	8	16	12
O=c1[nH]cnc2nc(-c3ccc(N(CCCl)CCCl)cc3)[nH]c12	47*	-63	-1	7	11	x
